Bioassay records as filed in PubChem BioAssay.
Shown are actives, neighbours in structure and some others; about 3.1% of the full set was active somewhere.
TROY signal inh – inhibitors of TROY-dependent NF-kB signaling; Q293 LMP1-TROYcd NF-kB luciferase reporter, 4 h; inhibition, % at 10 µM; 360,000 compounds, 0.98% hits;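 active = compounds whose plate-normalised and pattern-corrected inhibition of the luciferase reporter signal at the single screening dose is 50% or more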
LGR2 antag – inhibitors of bursicon-induced Drosophila LGR2 receptor cAMP signaling | HEK293 LGR2, CRE-luciferase, bursicon-stimulated, 4 h | inhibition, % at 9.99 µM | 380,000 compounds, 0.35% hits | AID 720647;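 active = drop in luminescence signal, shown as inhibition above about 50% in the replicate tests, limit read from the data, passing the limit was not always enough; inconclusive = probably only some replicates passing the limit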;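 also: agonist challenge used bursicon conditioned medium at about half maximal strength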
LMP1 NFkB inh – Epstein-Barr LMP1 NF-kappaB reporter inhibition. AID 504558. 350,000 compounds, 0.69% hits. inhibition, % at 12.5 µM. LMP1-induced NF-kappaB luciferase reporter cells, luminescence; in the data active = inhibition above about 41%; inconclusive = no clear call, values can overlap the other calls;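 also: 0% = neutral control wells and 100% = reference inhibitor control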
EWS-Fli inh – EWS/Fli transcriptional activity inhibition; 350,000 compounds, 0.67% hits; inhibition, % at 12.6 µM; A673 NR0B1-luciferase reporter, viability-normalised;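 active = mean inhibition of at least 50% after viability correction, with every replicate also passing that limit; inconclusive = mean reaches 50% but only one of two replicates passes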;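 also: firefly luciferase signal divided by Alamar Blue viability fluorescence both relative to DMSO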
TWEAK-Fn14 inh – blocks TWEAK-Fn14 interaction in a reporter cell assay | TWEAK-stimulated Fn14 reporter cells, luciferase luminescence, 8 h | inhibition, % at 10 µM | 360,000 compounds, 2% hits; in the data active = inhibition above about 50%
PAX8 inh HTS – PAX8 transcriptional activity inhibition; RMG-I TPO-luciferase reporter, SteadyGlo, 24 h; inhibition, % at 12.6 µM; 360,000 compounds, 1.2% hits; AID 652154;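 active = mean replicate inhibition at least 60% with every replicate also reaching 60%; inconclusive = only one of the two criteria is met; inactive = mean below 60% and not all replicates reaching 60%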;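 also: luciferase light reporting Pax8 driven TPO promoter activity; plate controls were median of neutral control wells for no effect and mitoxantrone controls for full effect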
Numbers without * were called inactive; ? = inconclusive; / = no result shown.

SMILES	TROY signal inh	LGR2 antag	LMP1 NFkB inh	EWS-Fli inh	TWEAK-Fn14 inh	PAX8 inh HTS
Cn1c(-c2ccc(C#N)cc2)c(C#Cc2ccccc2)c2ccccc21	-3	-36	-25	-24	-20	-9
C[C@@H]1CN([C@@H](C)CO)C(=O)Cc2cc(NC(=O)c3ccncc3)ccc2O[C@@H]1CN(C)Cc1ccc(-c2ccccc2)cc1	/	2	/	-16	/	102*
Cn1c(CSCc2ccc(Cl)c(Cl)c2)nnc1SCC(=O)Nc1nccs1	20	/	5	/	51*	12
COc1ccccc1C(C[N+](=O)[O-])c1c(N)n(C)c(=O)n(C)c1=O (stereo not drawn)	31	69*	/	23	52*	64*
O=[N+]([O-])c1ccc2ncnc(N3CCN(Cc4ccc5c(c4)OCO5)CC3)c2c1	46	28	42*	0	78*	-11
NC(=S)NN=Cc1cc(-c2cccc(N)c2)ccn1	25	10	21	6	25	94*
O=C(C[C@H]1C[C@H]2c3cc(NC(=O)NC4CCCC4)ccc3O[C@H]2[C@@H](CO)O1)NC1CCCCC1	/	-2	/	3	/	3
COc1ccccc1C#Cc1cnc2c(c1)C(=O)N([C@@H](C)CO)C[C@@H](C)[C@H](CN(C)C(C)=O)O2	/	-10	/	-11	/	/
CCCCNCCCOc1ccc(C)cc1Br	-6	-9	7	7	14	-22
C[C@@H]1CCCCO[C@@H](CN(C)C(=O)Nc2ccc3c(c2)OCO3)[C@H](C)CN([C@H](C)CO)C(=O)c2cc(NC(=O)CCC(F)(F)F)ccc2O1	/	3	/	-4	/	/
CS(=O)(=O)N1Cc2cc(C(=O)NCC3CC3)nc(-c3cccc(-c4cncnc4)c3)c2[C@@H]1CCO	/	-11	/	-5	/	/
C[C@@H]1CN([C@@H](C)CO)C(=O)c2cc(NC(=O)CCN3CCOCC3)ccc2O[C@H]1CN(C)Cc1ccc(Oc2ccccc2)cc1	/	4	/	-4	/	/
Cc1ccc(-c2ccc([C@H]3[C@@H](CO)N4CCCCN(C(=O)c5ccc(F)cc5)C[C@H]34)cc2)cc1	/	-1	/	6	/	73*
C[C@@H]1CCCCO[C@@H](CN(C)C(=O)Nc2ccc(C(F)(F)F)cc2)[C@H](C)CN([C@@H](C)CO)C(=O)c2cc(NS(=O)(=O)c3ccc(Cl)cc3)ccc2O1	/	1	/	1	/	69*
COc1cccc(C#Cc2ccc([C@H]3[C@@H](CO)N4C(=O)CN(C(=O)Cc5ccccc5)C[C@H]34)cc2)c1	/	1	/	3	/	-43
CC(=O)Nc1nc(-c2ccc3c(c2)CC(C)N3C(=O)C2CC2)c(C)s1 (stereo not drawn)	-1	-7	79*	-15	12	-7
CCOC(=O)c1c(NC(=O)CSc2c[nH]c3ccccc23)sc2c1CCCC2	34	13	-46	13	23	27
CCOC(=O)CNC(=O)CSc1nnc(NC(=O)c2ccc(C)cc2)s1	-1	73*	55*	42	68*	20
O=C(C[C@H]1CC[C@@H]2[C@H](COC[C@H](O)CN2C(=O)c2cccnc2)O1)NC1Cc2ccccc2C1	/	-15	/	-4	/	-10
CCOC(=O)c1csc(NC(=O)CCS(=O)(=O)c2ccc(Cl)cc2)n1	0	-9	10	0	-8	84*
COc1ccc(CNCCC(c2ccc(OC(C)C)cc2)C(C)C)cc1OC (stereo not drawn)	14	/	-27	/	-2	/
O=C1CC(SC(=NCc2ccc3c(c2)OCO3)Nc2ccccc2)C(=O)N1 (stereo not drawn)	-11	/	55*	/	1	/
C[C@H]1CN([C@@H](C)CO)C(=O)c2cccc(NC(=O)Nc3ccc(C(F)(F)F)cc3)c2O[C@@H]1CN(C)CC1CC1	/	-13	/	-3	/	-18
COc1ccc2nnc(-c3ccc(C(F)(F)F)cc3)n2n1	-12	-1	5	17	61*	31
CCOc1ccc(-c2c(C#N)c(N)nc3sc(C(=O)c4ccccc4)c(N)c23)cc1	89*	-9	8	-3	76*	11
SMILES	TROY signal inh	LGR2 antag	LMP1 NFkB inh	EWS-Fli inh	TWEAK-Fn14 inh	PAX8 inh HTS
COc1ccc(-c2cnc3c(c2)C(=O)N([C@@H](C)CO)C[C@H](C)[C@@H](CN(C)S(=O)(=O)c2ccc(OC)cc2)O3)cc1	/	12	/	-3	/	/
CCOC(=O)c1c(CSC(=N)N)n(-c2ccccc2)c2cc(Br)c(OC(C)=O)cc12	21	63*	-48	25	-103	8
CCCNC(=O)C[C@@H]1CC[C@H]2[C@@H](COc3ccc(NC(=O)c4ccc(Cl)cc4)cc3C(=O)N2C)O1	/	5	/	-2	/	0
C[C@H](CO)N1C[C@H](C)[C@@H](CN(C)C(=O)Nc2ccc3c(c2)OCO3)Oc2ccc(NC(=O)Nc3ccc(F)cc3)cc2CC1=O	/	0	/	1	/	10
CCOC(=O)C(=O)CC(=O)c1ccc2c(c1)OCCO2	72*	-15	28	-3	-4	1
Cc1csc(N(C(=O)c2ccccc2F)c2ccccc2)n1	-32	6	-3	0	2	-2
C[C@@H]1CN([C@H](C)CO)C(=O)c2cc(NS(=O)(=O)c3ccc(Cl)cc3)ccc2O[C@@H](C)CCCCO[C@H]1CN(C)Cc1ccc(Cl)c(Cl)c1	/	9	/	17	/	113*
C=CC1c2cc(OC)c(OC)cc2CC(C)N1Cc1ccc(OC)cc1 (stereo not drawn)	/	/	/	56*	/	12
CCOc1ccc(NS(=O)(=O)c2cc(C(=O)N3CCN(C(C)=O)CC3)ccc2Cl)cc1	-1	10	-1	/	89*	10
CCOC(=O)c1ccc(NC(=O)O[C@H]2[C@H](OC(=O)Nc3ccccc3)[C@@H](OC(=O)Nc3ccccc3)[C@@H](OC)O[C@@H]2CO)cc1	/	/	/	-13	/	82*
CC/C=C\[C@H](O)[C@H](O)C1=C(C)C(=O)[C@]2(O1)C(=O)N[C@@](OC)(C(=O)c1ccccc1)C2O (stereo partly drawn)	46	26	0	2	69*	/
CC(C)COC(=O)c1ccc2c(c1O)C(=O)c1ccccc1C2=O	29	/	-40	/	71*	-182
CN(C[C@H]1N[C@@H](CO)[C@@H]1c1ccc(-c2cccc(F)c2)cc1)S(C)(=O)=O	/	-5	/	14	/	100*
COCCn1c(SCCN2CCOCC2)nc2c1c(=O)[nH]c(=O)n2C	8	-4	77*	2	5	-17
COc1ccc(-c2[nH]ncc2-c2ccc(Cl)cc2)c(O)c1	14	/	1	/	14	/
CO[C@@H]1CN(C)C(=O)c2ccc(NC(=O)c3cccc(F)c3)cc2OC[C@@H](C)N(CC2CC2)C[C@@H]1C	/	-4	/	3	/	-2
CCC(=O)N[C@@H]1CC[C@H](CC(=O)NCc2ccccc2OC)O[C@H]1CO	/	-2	/	-2	/	4
CSc1ccc(/C=N/NC(=O)c2ccc(-n3cnnn3)cc2)cc1	35	-5	14	-7	55*	7
C/C(=N\NC(=O)c1ccc(Cl)cc1)c1cccs1	-49	8	18	20	41	-73
Oc1c(CNc2ccccc2)cc(COCc2ccccc2)c2cccnc12	12	12	18	10	11	31
O=C(/C=C/c1cccc([N+](=O)[O-])c1)c1ccc([N+](=O)[O-])o1	73*	32	14	81*	98*	27
